Results as given in PubChem BioAssay AID2284352 (EPA ToxCast).
Results filed as inconclusive are left out. Calls of active or inactive are those of the source. The calls were made as follows: active = hit-call score of the fitted dose curve at least 0.9, where 1 is the maximum; inconclusive = response in the unintended direction; inactive = score below 0.9.

Test system: rainbow trout Peroxisome Proliferator-activated Receptor gamma (PPARg), gene 110528708
Assay: ATG_rtPPARg_EcoTox2: Attagene TRANS-FACTORIAL EcoTox-2 HepG2 Assay for rainbow trout Peroxisome Proliferator-activated Receptor gamma (PPARg)
Description: ATG_EcoTox2 is a cell-based, multiplexed assay created by modifying the existing Attagene TRANS-FACTORIAL system to include a panel of nuclear receptors from some or all the following species: human (Homo sapiens), african clawed frog (Xenopus laevis), rainbow trout (Oncorhynchus mykiss), japanese medaka (Oryzias latipes), and zebrafish (Danio rerio). The ECOTOX2-FACTORIAL format uses HepG2, a human liver cell line, with measurements taken at 24 hours after chemical dosing in a 24-well plate. ATG_rtPPARg_EcoTox2 is one of 29 assay components calculated in the ATG_EcoTox2 assay. It is designed to make measurements of mRNA induction, a form of inducible reporter, as detected with fluorescence intensity signals by Reverse transcription polymerase chain reaction (RT-PCR) and Capillary electrophoresis technology.The assay endpoint ATG_rtPPARg_EcoTox2 was analyzed in the positive analysis fitting direction relative to DMSO as the negative control and baseline of activity. Using a type of inducible reporter, measures of mRNA for gain-of-signal activity can be used to understand the reporter gene at the transcription factor-level as they relate to the gene PPARg. Furthermore, this assay endpoint can be referred to as a primary readout, because this assay has produced multiple assay endpoints where this one serves a reporter gene function. […]
Human liver HepG2 cells are transiently transfected with multiple reporter transcription units (MRTUs) in 6-well plates using FuGene 6 reagent (Roche; 3 ml FuGene/1 mg DNA). […] A major difference between the CIS and TRANS system is that in CIS activities of endogenous TFs are measured, whereas the TRANS assay evaluates changes in activities of exogenous, chimeric NR-Gal4 proteins. […] The fragments were purified using Qiaquick PCR columns (Qiagen), analyzed on an ABI 3130xL genetic analyzer (Applied Biosystems) with peak positions identified by using a set of X-rhodamine (ROX)-labeled MapMarker1000 molecular weight standards (BioVentures). […]

| SMILES | outcome |
| --- | --- |
| O=C(O)C(F)(F)C(F)(F)C(F)(F)C(F)(F)C(F)(F)C(F)(F)C(F)(F)F | inactive |
| CCCCOCN(C(=O)CCl)c1c(CC)cccc1CC | inactive |
| O=S(=O)(O)C(F)(F)C(F)(F)C(F)(F)C(F)(F)C(F)(F)C(F)(F)F | inactive |
